A short description of test [1]: qHTS drug screen for cell cycle checkpoint inhibitors in PARPi-resistant BRCA-mutant ovarian cancer cell lines. (AID 1963452; calls by dose curve). The conditions noted are these: PEO1/OlaR viability, CellTiter-Glo luminescence, 96 h, stronger effect = lower value. A digest of the protocol: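 PEO1, PEO4 and PEO1/OlaR ovarian cancer cells, 600 per well, exposed 96 h at 37C to a dilution series. Viability read by CellTiter-Glo luminescence, normalized to DMSO and empty wells; activity summarized as Z-AUC.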
For orientation: Quantitative high-throughput screening tests each substance at several concentrations.

Test [2] concerns the target Cytochrome P450 3A4 (Homo sapiens) (UniProt P08684). The test is described as follows: qHTS for inhibitors of CYP3A4 against the NCATS DSHEA and TCM libraries (AID 1919971).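 Also: % is scaled to controls: 0 for no effect and ±100 for the full control effect; inhibition lowers luminescence from luciferin made by CYP3A4.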 The conditions noted are these: recombinant CYP3A4 enzyme activity, luminescence qHTS; series mostly up to 34.1 µM. In outline:
(§1)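 Concentration-response screening with isoform-matched pro-luciferin substrates. The CYP reaction was initiated by NADPH regenerating solution and ran 30-45 min in darkness at room temperature.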

Test [3] concerns the target Cytochrome P450 2C9 (Homo sapiens) (UniProt P11712). The test is described as follows: qHTS for inhibitors of CYP2C9 against the NCATS DSHEA and TCM libraries (AID 1919973).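 Also: luminogenic pro-luciferin CYP2C9 substrate turned into luciferin with NADPH regeneration; % is scaled to controls: 0 for no effect and ±100 for the full control effect.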 Particulars: recombinant CYP2C9 enzyme activity, luminescence; series mostly up to 34.1 µM. A digest of the protocol: as §1
The target of test [4] is Cytochrome P450 2C19 (Homo sapiens) (UniProt P33261). The test is described as follows: qHTS for inhibitors of CYP2C19 against the NCATS DSHEA and TCM libraries (AID 1919974).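 Also: luminescence from luciferin released by CYP2C19 oxidation of a pro-luciferin substrate; % is scaled to controls: 0 for no effect and ±100 for the full control effect.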 The conditions noted are these: CYP2C19 enzyme inhibition, luminescence qHTS; series mostly up to 34.1 µM. A digest of the protocol:
as §1

A short description of test [5]: KB-3-1 P-gp reporter qHTS against the NCATS DSHEA and TCM libraries (AID 1919975). Also: 0% is about no effect. Particulars: KB-3-1 parental cells, CellTiter-Glo luminescence viability, 72 h; series mostly up to 26.1 µM. In outline:
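Cell viability by CellTiter-Glo luminescence following ~72 h compound exposure (concentration-response). Uses parental, non-P-gp-overexpressing KB-3-1 line, 500 cells/well in DMEM/10% FBS, attached ~4 h before dosing.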

The target in test [6] is Cytochrome P450 1A2 (Homo sapiens) (UniProt P05177). The test is described as follows: qHTS for inhibitors of CYPIA2 against the NCATS DSHEA and TCM libraries (AID 1919976).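 Also: light from luciferin formed by CYP1A2 from a pro-luciferin substrate; % is scaled to controls: 0 for no effect and ±100 for the full control effect.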 Particulars: recombinant CYP1A2 enzyme activity, luminescence; series mostly up to 37 µM. A digest of the protocol:
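Enzyme and pro-luciferin substrate, or substrate alone as no-enzyme background, are pre-incubated with test samples for 15 min at room temperature. NADPH regeneration system (1x final) initiates a 30-45 min dark reaction; luciferase detection reagent follows before luminescence reading.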

A short description of test [7]: qHTS Counterscreen for compound interference against the NCATS DSHEA and TCM libraries (AID 1919978).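 Also: compounds preincubated with 1 µM D-luciferin or buffer before detection reagent; % of control where 0% means no effect.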 The conditions noted are these: firefly luciferase detection reagent interference, luminescence. In outline: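 With 1 uM D-luciferin or phosphate buffer only, compounds at final 19.5 nM–39.8 uM were incubated for 15 min at room temperature. Luciferase detection reagent was then added, and luminescence was measured after a further 30 min at room temperature.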

Test [8] is described as follows: Dual reporter qHTS for agonist of Pregnane X Receptor (hPXR) against the NCATS DSHEA and TCM libraries: Fluorescence readout (AID 1920058). Also: 0% is about no effect. The conditions noted are these: PXR dual reporter cells; series mostly up to 40 µM. A digest of the protocol: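 Cells were plated at 2000 per well and allowed to attach for 5 h. Test substances were pinned in and incubated roughly 24 h. CellTiter-Fluor was then added and fluorescence measured after 1 h.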

The target in test [9] is Nuclear receptor subfamily 1 group I member 2 (Homo sapiens) (UniProt O75469). The test is described as follows: Dual reporter qHTS for agonist of Pregnane X Receptor (hPXR) against the NCATS DSHEA and TCM libraries: Luminescence readout (AID 1920059). Also: 0% is about no effect. Particulars: hPXR dual reporter cells, luciferase luminescence agonist; series mostly up to 40 µM. In outline:
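Luminescent PXR reporter read (ONE-Glo) after a CellTiter-Fluor viability read, following 24 h, 37C treatment of HepG2 cells stably carrying hPXR-Luc.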

For test [10] the target is unchanged. Briefly: Dual reporter qHTS for antagonist of Pregnane X Receptor (hPXR) against the NCATS DSHEA and TCM libraries: Luminescence Readout (AID 1920060).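 Also: HepG2 cells carrying hPXR luciferase reporter stimulated with rifampicin at 2 µM; 0% is about no effect.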 The conditions noted are these: hPXR dual reporter cells, luciferase luminescence, antagonist mode; series mostly up to 40 µM. In outline: (§2)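 Antagonist mode: rifampicin 2 uM final co-added with compounds to hPXR-LucHepG2 cells for 24 h at 37C. Viability by CellTiter-Fluor, Ex/Em 405/540 nm, 1 h; reporter by ONE-Glo luminescence.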

Test [11] in a line: Dual reporter qHTS for antagonist of Pregnane X Receptor (hPXR) against the NCATS DSHEA and TCM libraries: Fluorescence Readout (AID 1920061). Also: 0% is about no effect. Particulars: PXR dual reporter cells, antagonist mode; series mostly up to 40 µM. A digest of the protocol:
as §2

A short description of test [12]: qHTS profiling for inhibitors of Plasmodium falciparum proliferation (AID 504749).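 Also: 0% = DMSO vehicle and full inhibition = artemisinin control; nearly all actives have a fitted effect of over 60% in size.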 The conditions noted are these: P. falciparum in erythrocytes, SYBR Green DNA, 72 h, at 28.7 µM (top of the series). In outline: (§3)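 SYBR Green fluorescence of parasite DNA, read after lysis and overnight dark incubation, measured growth over 72 h in erythrocyte culture at 0.3% parasitemia and 2.5% hematocrit. Data normalised to DMSO and 0.29 uM artemisinin, with plate-drift correction.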

The test system of another test is 3D7. The description is as above. The conditions noted are these: P. falciparum in erythrocytes, SYBR Green DNA, 72 h; series mostly up to 28.7 µM. In outline:
as §3

The next test deals with 7G8. The description is as above. Particulars: P. falciparum in erythrocytes, SYBR Green DNA, 72 h; series mostly up to 28.7 µM. A digest of the protocol: as §3
A further test concerns AA1029. The description is as above. The conditions noted are these: P. falciparum in erythrocytes, SYBR Green DNA, 72 h; series mostly up to 28.7 µM. A digest of the protocol:
as §3

For another test, the system named is AS120. The description is as above. Particulars: P. falciparum in erythrocytes, SYBR Green DNA, 72 h; series mostly up to 28.7 µM. A digest of the protocol: as §3
For the next test, the system named is ATS189. Described as above. Particulars: P. falciparum in erythrocytes, SYBR Green DNA, 72 h; series mostly up to 28.7 µM. A digest of the protocol:
as §3

The test system of the next test is ATS95. The description is as above. The conditions noted are these: P. falciparum in erythrocytes, SYBR Green DNA, 72 h; series mostly up to 28.7 µM. In outline:
as §3

Another test concerns C2A. The test is described as above. The conditions noted are these: P. falciparum in erythrocytes, SYBR Green DNA, 72 h; series mostly up to 28.7 µM. A digest of the protocol:
as §3

For test [13], the target named is Cytochrome P450 2D6 (Homo sapiens) (UniProt P10635). Briefly: qHTS for inhibitors of CYP2D6 against the NCATS DSHEA and TCM libraries (AID 1919972). Also: % is scaled to controls: 0 for no effect and ±100 for the full control effect. Particulars: CYP2D6 enzymatic inhibition, luminescence qHTS; series mostly up to 34.1 µM. In outline: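 CYP2D6 enzyme with pro-luciferin substrate in manufacturer buffer (typically 100 mM KPO4), preincubated 15 min RT with substances (most at 19.5 nM upward); NADPH regeneration system (1x) started 30–45 min RT reaction; P450-Glo luminescence read after 30 min; quinidine as intraplate control.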
Chain of Cytochrome P450 2D6 (Homo sapiens) (P10635 whole entry, looked up): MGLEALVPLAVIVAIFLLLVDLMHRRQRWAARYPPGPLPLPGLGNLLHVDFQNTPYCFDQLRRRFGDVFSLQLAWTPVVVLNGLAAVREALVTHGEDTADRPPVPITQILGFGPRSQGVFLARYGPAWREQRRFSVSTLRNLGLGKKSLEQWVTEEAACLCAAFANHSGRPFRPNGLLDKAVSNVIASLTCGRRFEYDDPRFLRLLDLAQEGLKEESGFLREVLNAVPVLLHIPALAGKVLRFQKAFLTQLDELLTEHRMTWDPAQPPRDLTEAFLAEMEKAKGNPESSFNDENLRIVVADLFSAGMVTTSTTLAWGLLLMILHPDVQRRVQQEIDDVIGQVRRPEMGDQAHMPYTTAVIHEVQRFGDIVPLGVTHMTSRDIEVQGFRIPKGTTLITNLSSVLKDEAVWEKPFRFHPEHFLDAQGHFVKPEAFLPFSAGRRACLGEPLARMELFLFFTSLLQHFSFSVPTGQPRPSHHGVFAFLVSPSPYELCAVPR

[14] abbreviates: measured here: PEO1 parental Z-AUC.

Results filed as inconclusive are left out. Activity calls are given as the source filed them. Unless noted, calls follow the shape of the dose curve; as a rule, active = well fitted curve in the direction sought with a large enough effect; inconclusive = small, poorly fitted or top-dose-only effect, or another doubt; inactive = no such curve, though single readings can be large; an effect the other way counts as inactive or inconclusive. Where a SMILES comes first, the peptide text is derived from it. Bridges are numbered along the chain shown (N, C = ends). [ ]: non-standard residue; d: D form. The star is where a group is joined. X1 = CCC(C)C(N)C1=NC(C(=O)*)CS1; dOrn = NCCC[C@@H](N)C(=O)O

Chain of Nuclear receptor subfamily 1 group I member 2 (Homo sapiens) (O75469 whole entry, looked up): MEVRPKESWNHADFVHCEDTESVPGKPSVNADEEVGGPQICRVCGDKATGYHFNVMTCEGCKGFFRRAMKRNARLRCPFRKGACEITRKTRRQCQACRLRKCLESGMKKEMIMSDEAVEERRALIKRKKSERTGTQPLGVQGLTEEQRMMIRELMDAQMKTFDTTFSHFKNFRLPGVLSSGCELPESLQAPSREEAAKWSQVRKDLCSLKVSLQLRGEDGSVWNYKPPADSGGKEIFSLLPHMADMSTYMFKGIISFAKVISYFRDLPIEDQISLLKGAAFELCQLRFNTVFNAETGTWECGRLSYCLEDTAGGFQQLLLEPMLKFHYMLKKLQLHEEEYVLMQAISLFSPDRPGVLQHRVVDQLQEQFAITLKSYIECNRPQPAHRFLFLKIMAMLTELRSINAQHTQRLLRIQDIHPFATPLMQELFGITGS
Chain of Cytochrome P450 2C19 (Homo sapiens) (P33261 whole entry, looked up): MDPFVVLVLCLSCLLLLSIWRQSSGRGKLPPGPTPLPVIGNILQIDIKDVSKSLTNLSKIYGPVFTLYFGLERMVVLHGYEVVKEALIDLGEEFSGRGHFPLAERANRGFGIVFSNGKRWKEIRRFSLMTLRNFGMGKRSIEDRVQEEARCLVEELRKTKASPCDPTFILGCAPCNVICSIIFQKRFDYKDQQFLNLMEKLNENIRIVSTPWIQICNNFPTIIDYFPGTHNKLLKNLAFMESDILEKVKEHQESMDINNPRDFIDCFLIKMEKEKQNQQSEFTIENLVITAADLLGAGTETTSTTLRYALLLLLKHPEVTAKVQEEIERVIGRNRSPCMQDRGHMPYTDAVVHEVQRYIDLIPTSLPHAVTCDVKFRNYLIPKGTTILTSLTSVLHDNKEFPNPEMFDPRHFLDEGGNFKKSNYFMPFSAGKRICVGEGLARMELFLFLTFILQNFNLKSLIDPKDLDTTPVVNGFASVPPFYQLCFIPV
Chain of Cytochrome P450 3A4 (Homo sapiens) (P08684 whole entry, looked up, canonical isoform): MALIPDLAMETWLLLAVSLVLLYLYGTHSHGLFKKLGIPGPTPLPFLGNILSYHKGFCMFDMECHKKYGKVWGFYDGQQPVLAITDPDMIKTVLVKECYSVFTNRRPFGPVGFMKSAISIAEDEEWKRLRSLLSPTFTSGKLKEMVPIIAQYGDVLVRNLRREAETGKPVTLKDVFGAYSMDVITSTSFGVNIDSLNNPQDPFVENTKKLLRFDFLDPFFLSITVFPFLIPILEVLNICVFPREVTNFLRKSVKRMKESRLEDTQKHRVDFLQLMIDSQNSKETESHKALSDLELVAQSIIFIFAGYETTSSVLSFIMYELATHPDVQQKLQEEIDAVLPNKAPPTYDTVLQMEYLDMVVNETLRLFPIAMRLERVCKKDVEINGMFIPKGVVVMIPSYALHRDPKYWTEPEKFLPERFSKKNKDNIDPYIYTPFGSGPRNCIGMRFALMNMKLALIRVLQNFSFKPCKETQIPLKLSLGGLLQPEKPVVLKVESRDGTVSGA
Chain of Cytochrome P450 2C9 (Homo sapiens) (P11712 whole entry, looked up): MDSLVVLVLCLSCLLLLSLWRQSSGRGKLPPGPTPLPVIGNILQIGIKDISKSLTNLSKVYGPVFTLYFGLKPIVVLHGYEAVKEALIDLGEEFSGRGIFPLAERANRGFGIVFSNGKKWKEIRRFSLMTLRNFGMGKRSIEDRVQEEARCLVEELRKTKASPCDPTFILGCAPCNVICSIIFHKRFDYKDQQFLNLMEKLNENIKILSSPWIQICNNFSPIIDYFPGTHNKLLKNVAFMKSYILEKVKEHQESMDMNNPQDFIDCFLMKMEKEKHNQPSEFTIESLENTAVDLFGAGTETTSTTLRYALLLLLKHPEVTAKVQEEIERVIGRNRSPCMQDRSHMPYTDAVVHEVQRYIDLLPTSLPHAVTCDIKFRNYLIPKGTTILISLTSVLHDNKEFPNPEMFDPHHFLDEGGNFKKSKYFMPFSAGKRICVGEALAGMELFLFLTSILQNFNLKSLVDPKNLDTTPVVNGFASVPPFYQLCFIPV
Chain of Cytochrome P450 1A2 (Homo sapiens) (P05177 whole entry, looked up): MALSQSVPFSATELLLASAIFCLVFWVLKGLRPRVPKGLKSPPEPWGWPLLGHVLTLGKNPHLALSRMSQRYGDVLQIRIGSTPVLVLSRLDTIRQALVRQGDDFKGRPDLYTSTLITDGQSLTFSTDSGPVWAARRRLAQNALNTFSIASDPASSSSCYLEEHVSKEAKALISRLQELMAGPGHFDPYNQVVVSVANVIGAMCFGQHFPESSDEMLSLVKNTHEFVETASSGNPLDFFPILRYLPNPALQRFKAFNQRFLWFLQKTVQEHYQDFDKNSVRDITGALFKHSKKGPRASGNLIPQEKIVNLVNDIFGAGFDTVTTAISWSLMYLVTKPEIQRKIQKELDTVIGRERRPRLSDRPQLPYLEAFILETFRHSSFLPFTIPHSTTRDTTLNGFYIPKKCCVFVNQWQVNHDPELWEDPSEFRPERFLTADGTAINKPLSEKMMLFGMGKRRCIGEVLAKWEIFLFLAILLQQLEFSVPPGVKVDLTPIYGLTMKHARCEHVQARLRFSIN

Regarding `CN1CC[C@@H](NC(=O)Nc2ccc(C#N)cc2)C[C@@H]1c1nc2ccccc2[nH]1`, the Z-AUC was -0.312 (inactive) in test [1], 0.0879 in test [1] (setting [14]) and -1.25 in test [1] (measured here: PEO4 Z-AUC).
Taken in the same sequence, the figures for `NS(=O)(=O)NCCNc1nonc1C(=Nc1ccc(F)c(Br)c1)NO` were 1.03 (inactive), 0.698 and 1.08.
For `CCC(C)C(N)C1=NC(C(=O)N[C@@H](CC(C)C)C(=O)N[C@H](CCC(=O)O)C(=O)N[C@H](C(=O)N[C@H]2CCCCNC(=O)[C@H](CC(N)=O)NC(=O)[C@@H](CC(=O)O)NC(=O)[C@H](Cc3cnc[nH]3)NC(=O)[C@@H](Cc3ccccc3)NC(=O)[C@H]([C@@H](C)CC)NC(=O)[C@@H](CCCN)NC2=O)[C@@H](C)CC)CS1` (stereo partly drawn) (X1-L[dE]IK[dOrn]I[dF]H[dD]N; lactam 4-C), in that order: 0.134 (inactive), 1.01 and 0.703.
In the case of `Cc1c(C)c2c(c(C)c1O)CC[C@@](C)(CCC[C@H](C)CCC[C@H](C)CCCC(C)C)O2`, the result in test [2], in test [5], in test [6], in [8], in test [9] and in [10] was inactive. Besides, the compound was classed as inactive in test [11]. The Potency result (in test [3]; in [4]; with 3D7; with 7G8; in the test with AA1029; with AS120) was “inactive” in each case. Besides, the Potency result in the test on ATS189, in the test with ATS95 and in the test with C2A was “inactive” throughout. For the same compound, the max response in test [7] is -0.537% (inactive). In addition, the activity, negative = inhibition in test [12] (parasite line A) is -10.2% (inactive); in test [12] (parasite line B), -2.69% (inactive).
Regarding `CC1=C(/C=C/C(C)=C/C=C/C(C)=C/C=C/C=C(C)/C=C/C=C(C)/C=C/C2=C(C)CCCC2(C)C)C(C)(C)CCC1`, the result in test [2], in [13], in test [5], in test [8], in [9] and in [10] was inactive. In test [11], the call was inactive. Also, the Potency result (in test [3]; in test [4]; in the test with 3D7; with 7G8; with AA1029; in the test on AS120) was “inactive” throughout. Besides, the Potency entry with ATS189, in the test with ATS95 and in the test on C2A was “inactive” throughout. For the same compound, the max response in [7] was -3.35% (inactive). The Z-AUC in [1] was 1.77 (inactive); in test [1] (setting [14]) it was 1.11; in [1] (measured here: PEO4 Z-AUC), 0.804. Also, the activity, negative = inhibition in test [12] (parasite line A) is 0.195% (inactive); in test [12] (parasite line B), -0.801% (inactive).
Regarding `Cc1cc(Nc2ncc(Cl)c(Nc3ccccc3S(=O)(=O)C(C)C)n2)c(OC(C)C)cc1C1CCNCC1`, the Z-AUC in test [1] was -1.77 (inactive); in [1] (setting [14]), -0.797; in [1] (measured here: PEO4 Z-AUC), -0.548.

(Values after PubChem BioAssay (NCATS).)
